UbGFP stabilizer = ubiquitin-GFP accumulation via proteasome inhibition | AID 526 | 67,000 tested, under 10 active | Potency, µM (titrated, usually from 45.9 µM), inactives show at the highest dose activation (GFP accumulation), most hits filed as activators | Ubiquitin-GFP reporter cells, proteasome inhibition, GFP fluorescence; response scale: untreated = 0%, 10 µM MG-132 = 100%; active = well fitted activation curve with a large enough effect, not every such curve was filed as active; inconclusive = small, poorly fitted or top-dose-only effect, or another doubt; inactive = no such curve, though single readings can be large or run the other way; note: potency is the fitted concentration of half-maximal effect
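U2OS cells stably expressing ubiquitin(G76V)-GFP, seeded overnight in 0.5% FBS medium, were exposed to compounds (qHTS, 46 uM to 2.9 nM) for 4 hr at 37 °C. GFP-positive cells were counted by laser cytometry (488 ex/515 em), normalized between basal and 10 uM MG-132.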
HBB splicing = alters splicing of the hemoglobin beta chain; Potency, µM (doses to about 46.1 µM), for inactives: at the top dose activation, actives largely listed as activators; HBB splicing reporter cell assay, activation; EGFP reporter with mutant IVS2-654 intron; response scale: normalised to 500 nM splice-correcting PNA; 65,000 tested, 0.06% active; note: potency is the fitted concentration of half-maximal effect; 0% is about no effect
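HeLa cells stably expressing EGFP interrupted by mutant beta-globin intron 2 (IVS2-654), 500/well in 2% FCS. Treated with compound for 2 days at 37C. Splicing correction scored as total well GFP intensity (488 nm excitation, 500-520 nm emission); 500 nM antisense PNA served as control.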
HEK293 cAMP cs = raises cAMP in parental HEK293 cells, TSHR agonist counter-screen | parental HEK293 CNG cAMP sensor, membrane potential fluorescence | Potency, µM (doses to about 57.1 µM), for the others: at the top dose activation, actives largely listed as activators | 73,000 tested, 2.5% active | AID 938; note: potency is the fitted concentration of half-maximal effect; % of control where 0% means no effect; nearly all actives have a fitted effect of over 55% in size
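Counterscreen for endogenous-receptor signalling: CNG-channel HEK 293 cells report cAMP rise by membrane depolarization. After 60 min dye equilibration with 100 uM RO 20-1724, compounds incubated 30 min before bottom-read fluorescence at 590 nm.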
TSHR ag = TSH receptor (human) agonism; P16473; Potency, µM (highest dose often 57.1 µM), without a hit: at the highest dose activation, most hits filed as activators; AID 926; HEK293-CNG-TSHR cells (CNG channel as cAMP sensor), membrane potential dye, cAMP; 73,000 tested, 0.48% active; active = well fitted activation curve with a large enough effect in the main read-out, with a control signal flat, not every such curve was filed as active; inconclusive = small, poorly fitted or top-dose-only effect, or a change in a side signal; inactive = no such curve, though single readings can be large or run the other way; % of control where 0% means no effect;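 note: the control signal comes from parental cells without the receptor; potency is the fitted concentration of half-maximal effect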
Target sequence (P16473 whole entry, looked up): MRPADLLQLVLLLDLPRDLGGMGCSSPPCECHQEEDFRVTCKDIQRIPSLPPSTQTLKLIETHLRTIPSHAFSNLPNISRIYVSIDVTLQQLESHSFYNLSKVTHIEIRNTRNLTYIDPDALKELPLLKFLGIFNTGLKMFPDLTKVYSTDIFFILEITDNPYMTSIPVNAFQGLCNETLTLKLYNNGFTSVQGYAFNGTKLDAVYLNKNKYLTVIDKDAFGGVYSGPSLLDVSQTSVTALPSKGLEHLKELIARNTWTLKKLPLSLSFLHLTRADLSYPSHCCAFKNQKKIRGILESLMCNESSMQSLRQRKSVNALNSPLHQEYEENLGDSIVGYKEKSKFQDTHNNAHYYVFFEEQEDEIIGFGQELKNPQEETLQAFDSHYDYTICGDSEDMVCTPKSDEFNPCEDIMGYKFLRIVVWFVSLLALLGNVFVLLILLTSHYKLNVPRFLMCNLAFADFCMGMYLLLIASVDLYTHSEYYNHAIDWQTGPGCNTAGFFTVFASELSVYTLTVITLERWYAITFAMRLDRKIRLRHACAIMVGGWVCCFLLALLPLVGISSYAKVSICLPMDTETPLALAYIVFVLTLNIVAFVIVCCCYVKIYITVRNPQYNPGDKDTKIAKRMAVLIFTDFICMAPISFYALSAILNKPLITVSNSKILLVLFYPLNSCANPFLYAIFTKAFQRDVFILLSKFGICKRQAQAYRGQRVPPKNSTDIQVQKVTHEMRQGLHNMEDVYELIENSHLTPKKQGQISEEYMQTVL
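cAMP rise detected as CNG-channel membrane depolarization by fluorescent dye (emission 590 nm), 30 min after compound, following 60 min dye loading containing 100 uM RO 20-1724 at room temperature. Cells: TSHR/CNG HEK 293, with parental CNG HEK 293 as control.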
Epigenetic mod = epigenetic modulators derepressing GFP locus in mouse cells; mouse C127i GFP locus derepression, cytometry, 30 h; Potency, µM (top dose mostly 46.1 µM), for inactives: at the highest dose GFP derepression (activation); 68,000 tested, 0.09% active; AID 597; note: % of control where 0% means no effect
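Murine C127i mammary cells carrying a silenced, stably integrated CMV-driven GFP reporter were treated with compound for 30 hours at 37 C. After PBS washes, GFP-positive cells were counted by laser-scanning microplate cytometry.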
ERK AVP block = inhibitors of vasopressin-stimulated ERK signaling pathway; HEK293-V1b, vasopressin-stimulated pERK AlphaScreen; Potency, µM (doses to about 57.5 µM), for inactives: at the highest dose activity, negative = inhibition, hits mostly inhibitors; 72,000 tested, 0.99% active; AID 995; note: potency is the fitted concentration of half-maximal effect; % is set by controls: 0 for no effect and ±100 for the full control effect; nearly all actives have a fitted effect of over 55% in size
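Overnight-seeded V1b-HEK293 cells in 1% FBS got compound, then vasopressin (25 nM final, 5 min, 37C), then lysis buffer. AlphaScreen detection of phospho-ERK; activity normalized to basal and full-stimulation controls.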
* = called active by the depositor; [ ] = remark or other dose. Most compounds without a hit are left out; they make up all but 3.8% or so of the library. Unless noted, calls come from the whole dose curve; as a rule, active = well fitted curve in the direction sought with a large enough effect; inconclusive = small, poorly fitted or top-dose-only effect, or another doubt; inactive = no such curve, though single readings can be large; an effect the other way counts as inactive or inconclusive.

`O=C(Nc1cccnc1)c1ccc(Cl)c(S(=O)(=O)N2CCCCCC2)c1` gave UbGFP stabilizer 0.0%, HBB splicing -1.5%, HEK293 cAMP cs 23.1%, TSHR ag 5.8%, Epigenetic mod 1.3% and ERK AVP block 20µM*.
c1csc(CSc2nc3ccccc3s2)c1 was read as UbGFP stabilizer -1.6%, HBB splicing -0.4%[57.5 µM], HEK293 cAMP cs 13.8%, TSHR ag 7.1%, Epigenetic mod 0.0% and ERK AVP block 0.5%.
`COc1ccc2ccccc2c1/C=C\C(=O)c1ccccc1` gave UbGFP stabilizer 1.4%[9.17 µM], HBB splicing 0.4%[9.22 µM], HEK293 cAMP cs 14.0%[11.4 µM], TSHR ag 12.0%[11.4 µM], Epigenetic mod -1.1%[9.22 µM] and ERK AVP block -23.7%[11.5 µM].
COC(=O)C1=C(C)N(C)C(C)=C(C(=O)OC)C1c1ccc(F)c(Br)c1 was read as UbGFP stabilizer -0.8%, HBB splicing -0.4%[9.22 µM], HEK293 cAMP cs 31.6µM*, TSHR ag inconclusive, Epigenetic mod 0.3% and ERK AVP block -10.9%.
CCOc1ccc(C(C)=O)cc1CSc1nnc(-c2cccs2)n1CC1CCCO1 (stereo not given) was read as UbGFP stabilizer 3.8%, HBB splicing -0.2%[57.5 µM], HEK293 cAMP cs 10µM*, TSHR ag inconclusive, Epigenetic mod 0.5% and ERK AVP block -23.5%.
`O=C(c1ccccc1C(=O)N1CCN(c2ccccc2F)CC1)N1CCN(c2ccccc2F)CC1` gave UbGFP stabilizer 7.2%, HBB splicing -2.0%, HEK293 cAMP cs 15.8µM*, TSHR ag inconclusive, Epigenetic mod -1.8% and ERK AVP block -23.5%.
`N#CC(=C(/N)Sc1ccccc1N)/C(C#N)=C(/N)Sc1ccccc1N` gave UbGFP stabilizer -1.8%, HBB splicing 1.1%, HEK293 cAMP cs -18.9%, TSHR ag -20.9%, Epigenetic mod 2.4% and ERK AVP block 0.199µM*.
Screening COc1ccccc1CN1CCCC2(CCNCC2)C1 returned UbGFP stabilizer -6.7%, HBB splicing 5.2%, HEK293 cAMP cs 9.8%, TSHR ag 9.6%, Epigenetic mod -0.9%[9.22 µM] and ERK AVP block 15.6%.
For O=[N+]([O-])c1cccc(Cl)c1 the results were HBB splicing 0.5%, HEK293 cAMP cs 14.2%, TSHR ag 3.4% and ERK AVP block 0.9%.
Screening O=C(c1ccco1)N(CC1CCCO1)c1nc(-c2ccccc2)cs1 (stereo not given) returned UbGFP stabilizer 3.0%, HBB splicing -2.8%, HEK293 cAMP cs inconclusive, TSHR ag inconclusive, Epigenetic mod -5.5% and ERK AVP block 4.7%.
Screening CCOC(=O)N1CCN(S(=O)(=O)c2ccc(C)cc2)C1c1ccccc1 (stereo not given) returned UbGFP stabilizer 23.6%, HBB splicing -0.1%[9.22 µM], HEK293 cAMP cs 12.6µM*, TSHR ag inconclusive, Epigenetic mod -0.3% and ERK AVP block 1.5%.
`CCC1Oc2ccc(C)cc2N(CC(=O)NCc2cccc(OC)c2)C1=O` (stereo not given) gave UbGFP stabilizer 11.0%, HBB splicing -1.8%, HEK293 cAMP cs 12.6µM*, TSHR ag inconclusive, Epigenetic mod 0.0% and ERK AVP block 4.7%.
Screening COc1ccc2c(c1OC)C(=O)OC2[C@H]1c2c(cc3c(c2OC)OCO3)CCN1C (stereo not given in full) returned UbGFP stabilizer 5.9%, HBB splicing 0.3%[20.6 µM], HEK293 cAMP cs 14.9%, TSHR ag 12.3%, Epigenetic mod 0.0%[9.22 µM] and ERK AVP block 13.3%[25.7 µM].
Screening COc1ccc(C2C(C#N)=C(N)N3C(=C2C#N)Sc2ccccc23)cc1 (stereo not given) returned UbGFP stabilizer 15.1%, HBB splicing 27.6%, HEK293 cAMP cs -1.1%, TSHR ag -3.7%, Epigenetic mod 12.6µM* and ERK AVP block 6.5%.
Oc1ccccc1-c1nc(NCC2CCCO2)c2ccccc2n1 (stereo not given) was read as UbGFP stabilizer -1.8%, HBB splicing -4.1%[57.5 µM], HEK293 cAMP cs 3.2%, TSHR ag 22.6%, Epigenetic mod 0.0% and ERK AVP block 31.6µM*.
`CCC(C)(C)n1nnnc1C(c1ccncc1)N1CCN(c2cccc(OC)c2)CC1` (stereo not given) gave UbGFP stabilizer 1.1%, HEK293 cAMP cs 2.51µM*, TSHR ag inconclusive, Epigenetic mod 4.3% and ERK AVP block -3.6%.
`CC(N)=NCCC[C@H](N)C(=O)O` gave UbGFP stabilizer 0.0%, HBB splicing 2.1%, HEK293 cAMP cs 3.1%, TSHR ag 3.8%, Epigenetic mod -1.0% and ERK AVP block 0.2%.
Screening O=C1c2cccnc2-c2ncccc21 returned UbGFP stabilizer -7.5%, HBB splicing -2.1%, HEK293 cAMP cs 2.8%, TSHR ag 1.2%, Epigenetic mod 2.8% and ERK AVP block 5.1%.
Screening Cc1nc2cnc(N(C)C)nc2n(CCC#N)c1=O returned UbGFP stabilizer 2.0%, HBB splicing 1.0%, HEK293 cAMP cs 13.4%, TSHR ag -6.4%, Epigenetic mod -0.5%[9.22 µM] and ERK AVP block -12.2%.
For O=Nc1c(-c2c(O)[nH]c3cc(Br)ccc23)[nH]c2ccccc12 the results were ERK AVP block 10µM*.
Screening COc1cccc(-c2nc(NCc3ccccc3OC)c3ccccc3n2)c1 returned UbGFP stabilizer -5.8%, HBB splicing 0.5%, HEK293 cAMP cs -7.3%, Epigenetic mod -2.9%[9.22 µM] and ERK AVP block -24.0%.
Screening COc1cccc(-c2ccc3ncnc(N(C)Cc4ccco4)c3c2)c1 returned UbGFP stabilizer 14.3%, HBB splicing -1.5%, HEK293 cAMP cs 15.8µM*, TSHR ag inconclusive, Epigenetic mod -2.9%[9.22 µM] and ERK AVP block inconclusive.
For CCC/C=C(\CCC)C(NC(=O)c1ccccc1)c1ccc(C(=O)OC)cc1 (stereo not given) the results were HBB splicing 1.7%, HEK293 cAMP cs 3.16µM*, TSHR ag inconclusive and ERK AVP block 33.3%.
For C1CCC(N=C(NC23CC4CC(CC(C4)C2)C3)N2CCOCC2)CC1 the results were UbGFP stabilizer 7.4%, HBB splicing -0.9%, HEK293 cAMP cs 25.1µM*, TSHR ag inconclusive, Epigenetic mod -1.1% and ERK AVP block 8.9%.

Assay outcomes deposited in PubChem BioAssay by National Center for Advancing Translational Sciences (NCATS).
